Data on 43 sequences can be found in PMC7819943, “Rice protein-binding microarrays: a tool to detect cis-acting elements near promoter regions in rice”.

The full ranking holds about 39,000 sequences; the median of “fluorescence intensity (a.u.)” is about 4,300, and the highest 2% start at about 39,000. The sample holds the highest values, similar sequences and a random draw of the others, so the mix is not that of the screen.

The target in this test is T1, OsSMF1 (Oryza sativa, UniProt Q6ZLB0 1-436).
T1 sequence: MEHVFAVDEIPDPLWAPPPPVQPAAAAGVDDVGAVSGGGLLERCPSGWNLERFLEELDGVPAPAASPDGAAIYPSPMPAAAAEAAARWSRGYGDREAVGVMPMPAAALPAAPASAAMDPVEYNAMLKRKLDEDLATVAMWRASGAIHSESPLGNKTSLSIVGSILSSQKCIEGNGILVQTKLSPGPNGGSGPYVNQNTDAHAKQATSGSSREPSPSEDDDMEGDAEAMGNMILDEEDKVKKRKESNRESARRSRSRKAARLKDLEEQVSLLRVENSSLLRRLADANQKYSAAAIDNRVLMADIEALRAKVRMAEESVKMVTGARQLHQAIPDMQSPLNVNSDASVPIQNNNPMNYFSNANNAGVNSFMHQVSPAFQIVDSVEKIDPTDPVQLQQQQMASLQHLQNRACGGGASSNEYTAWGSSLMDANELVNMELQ
The experiment in a line: protein-binding microarray (RPBM); PBS, 2% BSA, 51.3 ng/ul salmon testes DNA, 50 uM zinc acetate, 200 nM TF, 25 C, 1 h; high values mean tight binding. The conditions noted are these: protein: recombinant; tags: N-terminal polyhistidine and DsRed monomer fusion (pET32a); chain copies: 2; label: CyDye5-dUTP incorporated in the synthesized complementary strand; 3' TTTTT single-stranded linker to array surface; dsDNA, one strand shown. The gist of the method: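 Per-feature fluorescence intensity (arbitrary units), read on an Axon 4000B scanner, is the binding signal. Transcription factors carrying an N-terminal polyhistidine tag and DsRed fusion were expressed in E. coli BL21-CodonPlus and purified on Ni–NTA. A custom Agilent array, made double-stranded by primer extension with Cy5-dUTP and blocked with 2% BSA, was incubated with 200 nM protein in PBS, 2% BSA, salmon testes DNA and 50 µM zinc acetate at 25 °C for 1 h and then washed.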
On to “TTACGATATAGTGTGCCAATTGGCACACCTACATTTTAGTCGGAGTCACCTAGTGCAG”, for which the binding signal was 45700 fluorescence intensity (a.u.).

In the case of “CCCGTGACGTGTCGGCATCGGAGGGCCCCTCGTCGGGGTCCGGAGTCACCTAGTGCAG”, the binding signal is 10200 fluorescence intensity (a.u.). As for “GAATCAGTAAATAAAGCGCTAGGTTTAATGATGTCATGGACGGAGTCACCTAGTGCAG”, the binding signal was 6840 fluorescence intensity (a.u.).

On to “GTCCATATATCCGATGTGACACGCCAACACTTTTCGTATCCGGAGTCACCTAGTGCAG”, for which the binding signal is 4090 fluorescence intensity (a.u.). Regarding “ATTGAATATAATTGGATATAAACAGTTTAAAACTATACTCCGGAGTCACCTAGTGCAG”, the binding signal was 5510 fluorescence intensity (a.u.). Turning to “ATCGATCAGGCAATGAACCCATTATTGTTTGCCTCCAAAACGGAGTCACCTAGTGCAG”, the binding signal was 34100 fluorescence intensity (a.u.).

With “TTATAATATATATAATAAATAAATGTATGTTTACTTATAGCGGAGTCACCTAGTGCAG”, the binding signal is 19300 fluorescence intensity (a.u.). On to “TTATATCGTTTTAATTTCAATTAAACTTTCAATTTTAGTGCGGAGTCACCTAGTGCAG”, for which the binding signal is 48400 fluorescence intensity (a.u.). Take “GAAGAGGGGAGGGAGCTCCAAAAGGGCGAGAAAGTAAGCGCGGAGTCACCTAGTGCAG”: the binding signal was 39400 fluorescence intensity (a.u.). In the case of “TATATTCAATGCTATGTTTAATGAAACTAATTTGGATATTCGGAGTCACCTAGTGCAG”, the binding signal was 65100 fluorescence intensity (a.u.).

In the case of “TGAAATGCTATGTTGGTCCAGACTTCCGCTACGAAGGAGACGGAGTCACCTAGTGCAG”, the binding signal was 65100 fluorescence intensity (a.u.). With “TTGTGACTTGATTTATCATCAAATGTTCTTTAAACATGACCGGAGTCACCTAGTGCAG”, the binding signal is 3540 fluorescence intensity (a.u.). Take “AAACAAAATAGCATAATCACTCACCGCGTCACACAGCGGGCGGAGTCACCTAGTGCAG”: the binding signal was 3720 fluorescence intensity (a.u.). Turning to “CCCAACTGTTCTTTCCGTCACGTCACGCACAAGTCAAAATCGGAGTCACCTAGTGCAG”, the binding signal was 5230 fluorescence intensity (a.u.). On to “CACGCGCCGGTGCCTTGCGCCGTCACCGTGCCAGCCCAGCCGGAGTCACCTAGTGCAG”, for which the binding signal was 5670 fluorescence intensity (a.u.). Take “AAACCAAAACCAAACCGAAGCTTCCCCATCTCGCGTGAACCGGAGTCACCTAGTGCAG”: the binding signal is 40800 fluorescence intensity (a.u.). “GAGGGTTCTTGATGCGTGACCTGATGCGGGAGGCGTATTGCGGAGTCACCTAGTGCAG”: the binding signal is 39200 fluorescence intensity (a.u.). As for “CAACAAGCGGGTGGCTGGAAGGTGTGTGTGTGAGAGAGAGCGGAGTCACCTAGTGCAG”, the binding signal was 3180 fluorescence intensity (a.u.). The value for “TTTTAATTCAAATGCCACCTAAGCGCCACGTCAACCCTATCGGAGTCACCTAGTGCAG” was 23500 fluorescence intensity (a.u.); that for “ATTTTATTGCCACATAAGCGCCACGTCAATGCCACGTGGGCGGAGTCACCTAGTGCAG” was 56000 fluorescence intensity (a.u.). For the sequence “GTGCAGATCCACTGTCTGCTCATTGGGCTTATTCATGGCTCGGAGTCACCTAGTGCAG”, the binding signal is 40700 fluorescence intensity (a.u.). As for “TCCCCACCCTCCTCCGCAAGCCACGCCTCTCCCCAAAGTTCGGAGTCACCTAGTGCAG”, the binding signal was 65500 fluorescence intensity (a.u.). Take “GACGACCTTGGCACCCAGCTTCCGTCACTCGCTCGCCGCGCGGAGTCACCTAGTGCAG”: the binding signal is 3220 fluorescence intensity (a.u.). On to “TACTAATTTAATCCCCTTTGATCTGCTGACTGGTTTACTACGGAGTCACCTAGTGCAG”, for which the binding signal is 5140 fluorescence intensity (a.u.). Turning to “CATCACGCTGACGTGTCCTTTCGTTTGGACACGGACATCTCGGAGTCACCTAGTGCAG”, the binding signal was 15000 fluorescence intensity (a.u.). “AGCACTACTCCAACGCAGCAACCAACACGTACCTCCACATCGGAGTCACCTAGTGCAG”: the binding signal is 6420 fluorescence intensity (a.u.).

In the case of “GGTGTGTATTGACGCACCACGTATGTCTATCTTCTTTCGTCGGAGTCACCTAGTGCAG”, the binding signal is 3820 fluorescence intensity (a.u.).

For “CGCCATGTGTCAACTGGCATGGCCGTGCGCTGGCACACACCGGAGTCACCTAGTGCAG”, the binding signal is 5160 fluorescence intensity (a.u.). The value for “GGCAAATCGGTAATTGCCATGTCACAAGAGTGGCAAATAGCGGAGTCACCTAGTGCAG” was 8900 fluorescence intensity (a.u.); that for “AGACACTTTTGCAGGGATTGCTCAGACTTAGTTTCAGAGTCGGAGTCACCTAGTGCAG” was 3940 fluorescence intensity (a.u.); that for “CCATGTAAGTGTCACGTCAATGCCACGTGAGACGAAGACCCGGAGTCACCTAGTGCAG” was 12500 fluorescence intensity (a.u.). Consider “CAAACTGCAACTCCAATATCACATTTTCTTTCTCTTTTCCCGGAGTCACCTAGTGCAG”, for which the binding signal is 19700 fluorescence intensity (a.u.). Regarding “CGTGAGCGGGTGGTGGTGGTGATGGCGTTCGCGGTGGCGACGGAGTCACCTAGTGCAG”, the binding signal is 3520 fluorescence intensity (a.u.). “GGAGTAGATATTATCACTAGCTAGTCACACGGACACAGTGCGGAGTCACCTAGTGCAG”: the binding signal was 4900 fluorescence intensity (a.u.). For “GAATAATTTATTAAATAATTTATAAATCCTGAAACGAAAACGGAGTCACCTAGTGCAG”, the binding signal was 3520 fluorescence intensity (a.u.). On to “AACTCTCCAGTCTCCACCCACCTCACTCCACAGTCCACACCGGAGTCACCTAGTGCAG”, for which the binding signal was 3150 fluorescence intensity (a.u.).

Consider “AGCCTCTTCCATCTCGAGCCAGCTCATATTGATTATCCAACGGAGTCACCTAGTGCAG”, for which the binding signal is 4850 fluorescence intensity (a.u.). As to “CCCTCTCCACATTCTCTTCCACCTGTGTTCCCCTTTTCTTCGGAGTCACCTAGTGCAG”, the binding signal was 3320 fluorescence intensity (a.u.). In the case of “ATAATAGCACATGTGGATATCTGTAGAATTCATTTCGTGTCGGAGTCACCTAGTGCAG”, the binding signal was 3550 fluorescence intensity (a.u.).

As for “TTGAAATGTTTAAGTTGTTTTAAAATTATTCTATATATTTCGGAGTCACCTAGTGCAG”, the binding signal is 37800 fluorescence intensity (a.u.). As to “GTAGACGAAGACCTGGCAAGTCCTTGGGCTTAAATCTCACCGGAGTCACCTAGTGCAG”, the binding signal is 17800 fluorescence intensity (a.u.). Take “GGCGGCACAGGTCGCCGTCGTCGCCACCGACGCGGCGTCGCGGAGTCACCTAGTGCAG”: the binding signal is 3730 fluorescence intensity (a.u.). For the sequence “CACGTGTTTTCTCGATGTCCACGTGGTGATGTGGAATTGTCGGAGTCACCTAGTGCAG”, the binding signal is 14800 fluorescence intensity (a.u.).
